Bioassay records (PubChem BioAssay)
Only some compounds are listed: those with a hit (about 0.89% of all), similar ones and a draw of the others.
CtBP-E1A blk = inhibitors of CtBP/E1A interaction; 340,000 compounds, 0.49% hits; AlphaScreen GST-E1A/His-CtBP binding, 1536-well; stronger effect = lower value; activity change, % (concentration not given with the values); in the data active = activity change below about -65%; inconclusive = mostly about -30% to -63%
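Protein mix (5X: 125 nM each GST-E1A, His-CtBP) was incubated with pinned compound 2 h at 37 deg C in dark, in 50 mM Tris pH 8.0 buffer with 300 mM NaCl. Glutathione donor and nickel acceptor beads followed; AlphaScreen signal read after 1 h.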
Six1-Eya2 blk = inhibitors of human Six1/Eya2 interaction; AID 651725; 360,000 compounds, 0.56% hits; Q15475+O00167; activity change, % (test concentration not listed); AlphaScreen GST-Six1/His-Eya2 binding, biochemical; stronger effect = lower value; in the data active = activity change below about -65%; inconclusive = mostly about -30% to -63%
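AlphaScreen luminescence read after one hour at 37 °C in darkness. Pin-transferred compounds met GST-Six1 and His-Eya2 protein (5X stock 250 nM/500 nM) plus glutathione donor and Ni-chelate acceptor beads (5X, 50 ug/mL).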
Eya2 phos inh = inhibitors of human Eya2 phosphatase activity | O00167 | AID 488837 | recombinant Eya2, OMFP fluorescence dephosphorylation (OMFP is methylfluorescein phosphate) | Potency, µM (doses to about 76.9 µM), hits mostly inhibitors | 330,000 compounds, 0.006% hits
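Eya2 (0.2 uM) preincubated 10 min at ambient with compound, then OMFP substrate added at 50 uM; 10 min reaction in 50 mM HEPES pH 7.5, 50 mM NaCl, 5 uM MgCl2, 0.05% BSA, 1 mM DTT. Fluorescence read at Ex 485/Em 525 nm.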
MBNL1-CUG inh = inhibitors of human MBNL1 binding to CUG repeat RNA; Q9NR56; TR-FRET MBNL1-His/biotin-(CUG)12 binding, 665/545 ratio; Potency, µM (doses to about 57.5 µM), usual class: inhibitors; 280,000 compounds, 0.036% hits; active = well fitted inhibition curve with a large enough effect in the signal ratio, with a control signal flat, not every such curve was filed as active; inconclusive = small, poorly fitted or top-dose-only effect, or effect the other way, or a change in a side signal; inactive = no such curve, though single readings can be large or run the other way; the % refers to the signal ratio
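MBNL1-His + Biotin-(CUG)12, cpd titration 92 nM–58 uM; Tb anti-His Ab 0.055 ng/ul, SA-XL665 5 nM (final); 60 min RT; ratiometric 665/545 nm, Ex 340 nm; normalized to buffer and full-complex controls.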
L3MBTL1 block = inhibitors of human L3MBTL1; 230,000 compounds, 0.66% hits; AlphaScreen L3MBTL1–H3K9me1 peptide binding; AID 485360; Potency, µM (top dose mostly 57.1 µM), usual class: inhibitors; Q9Y468; also: nearly all actives have a fitted effect of over 60% in size
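Read-out is AlphaScreen signal from streptavidin donor and nickel chelate acceptor beads (10 ug/mL final each) bridging L3MBTL1 (50 nM) and biotinylated K9-monomethylated H3(1-15) peptide (75 nM), after 30 min compound exposure at room temperature.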
CBFb RUNX1 block = CBF-beta/RUNX1 interaction disruption. Potency, µM (titrated, usually from 59.8 µM), most hits filed as inhibitors. 230,000 tested, under 10 active. AlphaScreen CBFb-His/RUNX1-biotin binding, biochemical. AID 1477
Target sequence (Q01196 whole entry, looked up): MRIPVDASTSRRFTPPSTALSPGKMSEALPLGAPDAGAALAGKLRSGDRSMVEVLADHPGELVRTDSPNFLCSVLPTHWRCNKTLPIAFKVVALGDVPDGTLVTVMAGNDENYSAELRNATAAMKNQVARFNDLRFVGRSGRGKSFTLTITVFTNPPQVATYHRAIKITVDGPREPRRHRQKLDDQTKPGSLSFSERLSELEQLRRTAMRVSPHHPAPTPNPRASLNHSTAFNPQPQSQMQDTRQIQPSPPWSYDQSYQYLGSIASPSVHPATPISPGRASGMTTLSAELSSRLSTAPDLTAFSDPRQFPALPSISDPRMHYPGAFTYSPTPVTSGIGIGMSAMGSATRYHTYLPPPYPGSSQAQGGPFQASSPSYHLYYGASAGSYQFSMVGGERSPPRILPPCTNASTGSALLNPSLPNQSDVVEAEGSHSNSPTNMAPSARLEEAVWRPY
Target sequence (Q13951 whole entry, looked up): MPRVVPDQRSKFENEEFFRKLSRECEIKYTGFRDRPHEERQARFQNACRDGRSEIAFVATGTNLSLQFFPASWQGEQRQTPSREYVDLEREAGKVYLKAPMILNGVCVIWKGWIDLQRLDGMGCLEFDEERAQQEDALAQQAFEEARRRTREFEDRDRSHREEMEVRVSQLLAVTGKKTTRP
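Interaction loss through any mechanism counts as activity. Pre-formed complex of His-CBF-beta and biotin-RUNX1 (30 nM apiece) is incubated with compound 15 min, then with 50 ng nickel and 50 ng streptavidin beads for 90 min before AlphaScreen detection.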
A number is an active result; i = inactive; ? = inconclusive; nt = not tested or not shown; [ ] = another dose, or the depositor's remark. Unless noted, calls follow the shape of the dose curve; as a rule, active = well fitted curve in the direction sought with a large enough effect; inconclusive = small, poorly fitted or top-dose-only effect, or another doubt; inactive = no such curve, though single readings can be large; an effect the other way counts as inactive or inconclusive.

SMILES	CtBP-E1A blk	Six1-Eya2 blk	Eya2 phos inh	MBNL1-CUG inh	L3MBTL1 block	CBFb RUNX1 block
COc1cc2nc(=S)n(CCCN3CCOCC3)c(N)c2cc1OC	-87.6	-85.2	i	i	i	i
Cc1ccc(NC(=O)CN2CCC(NC(=O)c3ccccc3F)CC2)cc1C	i	i	i	i	i	nt
COC(=O)C1=C(C)NC(C)=C([N+](=O)[O-])[C@@H]1c1ccccc1C(F)(F)F	nt	nt	nt	nt	nt	i
CC1(C(=O)Nc2ccc3c(c2)OCCO3)CCC(=O)N1C1CCN(Cc2ccccc2)CC1 (stereo not drawn)	i	i	nt	nt	nt	nt
COC1=C(Nc2ccccc2OC)C(=O)c2ccccc2C1=O	?	?	?	?	20µM	?
O=c1[nH]nc(N=Nc2c(O)[nH]c3ccc(F)cc23)c(=O)[nH]1	-71	-80	nt	nt	nt	nt
COc1ccc(CCNC(=O)CCCCCNc2nc(=S)[nH]c3ccccc23)cc1OC	i	?	i	?	i	i
CCCCn1c(NC(=O)c2ccccc2)nc2ccccc21	i	i	i	i	i	i
Cc1noc(C)c1COc1ccc(C(=O)Nc2nnc(CC(C)C)s2)cc1	i	i	i	nt	i	nt
COc1cc(N2CCCC2)c(OC)cc1/C=C(/C#N)c1ccc(F)cc1	?	-78.3	i	i	?	i
Cc1cc(=O)n2nc(N3CCC(C(=O)NCc4ccc(Cl)cc4)CC3)sc2n1	nt	-65.3	i	i	nt	nt
CCCCN(C(=O)c1cccc(-n2cccc2)c1)c1c(N)n(CCCC)c(=O)[nH]c1=O	i	i	i	nt	?	nt
Nc1cc2nsnc2cc1Br	?	i	i	?	16µM	i
COc1cc(SC#N)ccc1N=Cc1c(C)[nH]n(-c2ccc(C)c(C)c2)c1=O	?	-66	i	nt	i	i
COc1ccc(CC(=O)NCc2cccs2)cc1OC	i	i	i	i	nt	i
O=C1[C@H]2[C@H]3[C@H](O)[C@H](O)C/C(=N/OC[C@@H](O)COCc4ccco4)[C@H]3CC[C@@H]2C(=O)N1Cc1ccccc1	nt	nt	nt	nt	nt	i[13.1 µM]
NC(COCc1ccccc1)c1csc(Nc2ncccn2)n1 (stereo not drawn)	-85.0	-80.9	nt	nt	nt	nt
Cn1c(=O)c(Nc2ccc(O)cc2)c2c3c(cccc31)C(=O)c1ccccc1-2	-73	-77	i	?	25µM	i
Oc1ccc(/C=N/NC(=S)N/N=C/c2ccc(O)cc2)cc1	-67	?	i	?	?	i
CCOc1ccc(/C=N/Nc2cc(N3CCOCC3)ncn2)c(O)c1	?	-71	nt	nt	nt	nt
CC(Oc1ccc(-n2cnnn2)cc1)C(=O)O (stereo not drawn)	i	i	i	i	nt	i
C#CCOCCOCCOCCNc1nc(N2CCN(C(=O)[C@H](Cc3ccc(O)cc3)n3cc(CCO)nn3)CC2)nc(N2CCN(C(=O)[C@H](Cc3ccc(O)cc3)n3cc(CCO)nn3)CC2)n1	nt	nt	i	i	i	i[2.36 µM]
Oc1ccccc1C=NNC(=S)Nc1ccc(F)cc1	-92	-76	nt	nt	nt	nt
Cc1ccc(C(c2cc(Cl)c3cccnc3c2O)N2CCN(C)CC2)cc1 (stereo not drawn)	-85.0	?	i	i	nt	nt
O=C(N/N=C/c1cc(Br)cc(Br)c1O)c1ccncc1	-93	-80	i	i	25µM	i
SMILES	CtBP-E1A blk	Six1-Eya2 blk	Eya2 phos inh	MBNL1-CUG inh	L3MBTL1 block	CBFb RUNX1 block
CCc1cc2c(=O)[nH]c(N3CCCC3)nc2s1	i	i	i	i[11.5 µM]	i	i
COc1cc(OC)c(NC(=O)CN(C)S(=O)(=O)c2ccc(-c3ccc(=O)[nH]n3)s2)cc1Cl	nt	-71	i	?	nt	nt
CC(=O)c1cccc(NC(=O)NC2CC(=O)N(c3ccc4c(c3)OCCO4)C2)c1 (stereo not drawn)	i	i	i	nt	i	nt
Cc1noc(C)c1NC(=O)Nc1cccc2c1O[C@H](CN(C)C(=O)NC1CCCCC1)[C@@H](C)CN([C@H](C)CO)C2=O	i	i	i	nt	i	nt
CC1(C(=O)NS(=O)(=O)c2cccs2)CCN1C(=O)C1CCCCC1 (stereo not drawn)	i	i	nt	nt	nt	nt
COc1cccc(Nc2nc(C(N)CO)cs2)n1 (stereo not drawn)	-75.7	?	nt	nt	nt	nt
O=[N+]([O-])c1ccc(Cl)cc1Sc1cccc2cccnc12	i	i	i	i	i	i
O=c1cc(-c2ccc(O)c(-c3c(O)cc(O)c4c(=O)cc(-c5ccc(O)cc5)oc34)c2)oc2cc(O)cc(O)c12	-68	i	i	i	i	i[2.36 µM]
Nc1nn2c(C(F)(F)F)cc(=O)[nH]c2c1N=Nc1cccc(F)c1	i	i	i	i	i	?
CNc1ccc(Br)cc(C(=O)/C=C/c2cc(OC)ccc2OC)c1=O	i	i	i	i	14µM	i
Cc1cccc(C(=O)Oc2c(Br)cc(Br)cc2/C=N/NC(=O)c2ccncc2)c1	i	i	i	i	nt	nt
CC(C)Oc1ccc(CN2CCC2(C)C(=O)NCc2cccc3ccccc23)cc1 (stereo not drawn)	i	i	nt	nt	nt	nt
O=[N+]([O-])c1ccc(NC(c2ccccc2)c2ccc3cccnc3c2O)cc1 (stereo not drawn)	i	i	nt	nt	nt	nt
COc1ccc2ccccc2c1/C=N/N1C(=O)CSC1=S	i	i	i	i	?	?
C[N+]1(C)CC[C@@H](OC(=O)[C@@](O)(c2ccccc2)C2CCCC2)C1	nt	nt	nt	nt	nt	i
O=C(CCCCCNC(=O)c1ccccc1)N/N=C/c1ccc(O)cc1O	?	i	i	i	i	i
O=C(CNC(=O)c1ccccc1Br)N/N=C/c1cc(Br)ccc1O	-72.9	?	i	i	nt	i
Cc1nc(-c2ccc(S(=O)(=O)NCc3ccccn3)s2)cs1	nt	i	i	i	nt	i
COc1ccc(C)cc1NC(=O)CCc1ccc(S(=O)(=O)N2CCOCC2)cc1	nt	i	i	nt	i	nt
Cc1cc(C)nc(N/N=C/c2ccccc2OCc2ccc(Br)cc2)n1	i	i	i	i	i	i
O=C(Nc1ccc2c(c1)OCCO2)c1cccc2nc3ccccc3nc12	-68	?	i	i	i	?
Cc1ccc(C(=O)Nc2ccc(Cl)cc2C)c(Cl)c1	i	i	i	i	i	i
COc1ccc(S(=O)(=O)N2CCOCC2)cc1NC(=O)CSc1nnc2n1CCCCC2	i	i	i	nt	i	nt
CCOc1cc(N2CCOCC2)c(OCC)cc1NC(C)C(=O)N1CCN(CC)CC1 (stereo not drawn)	i	i	i	?	18µM	nt
